From PubChem
PHOSPHO1 block = PHOSPHO1 (human) inhibition; Q8TCT1; recombinant PHOSPHO1, absorbance phosphatase assay; inhibition, % at 13.3 µM; 1.1% of 290,000 active; in the data active = inhibition above about 60%
APOBEC3G inh = blocks human APOBEC3G single-stranded DNA deamination; inhibition, % at 20 µM; Q9HC16; 0.28% of 330,000 active; recombinant A3G, ssDNA deamination FAM/TAMRA fluorescence;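 active = inhibition of at least 40% at 20 µM, with no more than 30% in the related APOBEC3A deaminase screen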;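 also: plate controls were DMSO wells with A3G for no effect and wells lacking A3G enzyme for full effect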
Target sequence (Q9HC16 whole entry, looked up): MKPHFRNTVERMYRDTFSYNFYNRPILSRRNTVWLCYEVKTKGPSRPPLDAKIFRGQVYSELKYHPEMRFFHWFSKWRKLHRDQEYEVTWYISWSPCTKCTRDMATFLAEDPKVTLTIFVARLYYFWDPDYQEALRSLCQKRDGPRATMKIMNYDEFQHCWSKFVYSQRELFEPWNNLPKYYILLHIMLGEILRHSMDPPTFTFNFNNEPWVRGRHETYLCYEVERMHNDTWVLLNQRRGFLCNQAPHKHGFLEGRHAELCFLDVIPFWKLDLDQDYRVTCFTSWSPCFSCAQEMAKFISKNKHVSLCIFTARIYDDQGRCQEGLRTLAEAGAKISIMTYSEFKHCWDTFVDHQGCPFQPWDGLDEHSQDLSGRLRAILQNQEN
esBAF inh = blocks esBAF chromatin remodeling in mouse ES cells. Bmi1-luciferase knock-in reporter, 24 h; 100% = twice the neutral-well signal. reporter increase, % at 12.5 µM. 2% of 350,000 active; in the data active = activation above about 40%;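 also: 0% = median of the plate's neutral control wells and 100% = double that signal; a rise in the Bmi1 reporter signal indicates esBAF inhibition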
APOBEC3A inh = human APOBEC3A DNA deaminase inhibition; P31941; recombinant A3A, FAM/TAMRA ssDNA deamination fluorescence; inhibition, % at 20 µM; 0.41% of 330,000 active;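 active = at least 40% inhibition at 20 µM here, with at most 30% in a related deaminase screen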;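 also: plate controls were A3A with DMSO for no effect and wells lacking A3A enzyme for full effect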
Target sequence (P31941 whole entry, looked up): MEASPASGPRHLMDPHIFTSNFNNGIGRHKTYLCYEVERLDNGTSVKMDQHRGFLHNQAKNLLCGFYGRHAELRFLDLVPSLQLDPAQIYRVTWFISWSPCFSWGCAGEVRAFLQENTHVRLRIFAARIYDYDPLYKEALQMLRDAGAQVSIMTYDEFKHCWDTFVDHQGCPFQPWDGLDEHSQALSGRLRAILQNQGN
MITF act = increases MITF-driven TRPM1 promoter luciferase signal. SK-MEL-5 TRPM1-promoter luciferase, 24 h; % of positive control, neutral wells = 0. activation, % at 12.5 µM. 0.75% of 300,000 active;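 active = mean activation of at least 80% with every replicate also reaching 80%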;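 also: 0% = neutral control wells and 100% = parthenolide positive control wells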
Wnt act = activators of Wnt/beta-catenin signaling; Wnt/beta-catenin reporter cell assay, activator, plate reader; activation, % at 9.35 µM; 1.2% of 300,000 active; AID 743398; in the data active = activation above about 30%, passing the limit was not always enough;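 also: 0% = neutral control wells and 100% = positive control wells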
A3A conf = APOBEC3A (human) deaminase inhibition, confirmed | shares compounds with APOBEC3A inh | recombinant A3A, ssDNA deaminase UDG fluorescence assay | inhibition, % at 20 µM | 63% of 1,400 active | AID 493151;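 active = inhibition reaching a set limit, 80% of the first screen's cutoff, at 20 µM in any replicate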;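 also: plate controls were DMSO wells with A3A for no effect and wells lacking A3A enzyme for full effect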
UDG ctr A3A = UDG inhibition in APOBEC3A counter-screen; shares compounds with APOBEC3A inh; UDG counterscreen, FAM/TAMRA uracil oligo fluorescence; inhibition, % at 20 µM; 1,000 tested, under 10 active; call rule not given here
* marks the source's active call; other numbers are inactive results. Most compounds without a hit are left out; they make up all but 3.6% or so of the library.

O=C(CNC(=O)OCc1ccccc1)Nc1ccc(F)cc1 was read as APOBEC3G inh 20, esBAF inh -1, APOBEC3A inh 67*, MITF act -5, Wnt act 1, A3A conf 70* and UDG ctr A3A 1.
`Cc1ccc(/C=C/c2ccc(N(C)C)cc2)[n+](C)c1` gave PHOSPHO1 block 20, APOBEC3G inh 6, esBAF inh -83, APOBEC3A inh 60*, MITF act -25, Wnt act -6, A3A conf 67* and UDG ctr A3A -3.
`CC(=O)Nc1ccc2nc(SCC(=O)NCCOc3ccccc3)sc2c1` gave PHOSPHO1 block -8, APOBEC3G inh 3, APOBEC3A inh -2, MITF act 1 and Wnt act 0.
OC(COc1ccccc1)CSc1ncn[nH]1 (stereo not drawn) was read as PHOSPHO1 block 1, APOBEC3G inh -5, esBAF inh 5, APOBEC3A inh 0 and MITF act -6.
Screening O=C(NCCOc1ccccc1)c1ncn[nH]1 returned PHOSPHO1 block 12, APOBEC3G inh 21, esBAF inh -3, APOBEC3A inh 76*, MITF act 9, Wnt act -1, A3A conf 52* and UDG ctr A3A -3.
N/C(=N\OC(=O)Cc1ccccc1)c1cccc(Br)c1 was read as PHOSPHO1 block -6, APOBEC3G inh -3, APOBEC3A inh 5, MITF act 14 and Wnt act 3.
`CCOc1cc(N2CCOCC2)c(OCC)cc1NC(=O)c1c(C)noc1C` gave APOBEC3G inh 6, APOBEC3A inh 43*, MITF act 8, Wnt act -3 and A3A conf 8.
CCn1c(CNC(=O)COc2ccc(C(C)C)cc2)nnc1SCC(=O)Nc1cc(F)ccc1C was read as PHOSPHO1 block -67, APOBEC3G inh 23, esBAF inh 2, APOBEC3A inh 78*, MITF act 5, A3A conf 77* and UDG ctr A3A 10.
For O=C(CCn1c(=O)[nH]c2ccsc2c1=O)NCCc1ccc(Cl)cc1 the results were PHOSPHO1 block -2, APOBEC3G inh -6, esBAF inh 5, APOBEC3A inh -4, MITF act -1 and Wnt act -5.
Screening CN(C)CCCNc1ncnc2c1c(-c1ccccc1)cn2-c1ccccc1 returned PHOSPHO1 block 5, APOBEC3G inh -10, esBAF inh 3, APOBEC3A inh -2, MITF act 22 and Wnt act -8.
Cc1ccc(CN2C(=O)N/C(=C\c3cccn3-c3cccc(C(=O)O)c3)C2=O)cc1 was read as PHOSPHO1 block -32, APOBEC3G inh 27, esBAF inh 0, APOBEC3A inh 79*, MITF act 0, Wnt act 0, A3A conf 80* and UDG ctr A3A -3.
CC1C=NC(S(=O)(=O)N2CC[C@@H]3[C@H](CO)N(C)c4ccc(-c5ccccc5)cc4[C@@H]32)=N1 (stereo partly drawn) was read as esBAF inh 13.
CN(Cc1ccccc1)C(=O)c1ncn(C)c1C(=O)N(C)Cc1ccccc1 was read as APOBEC3G inh 14, esBAF inh -2, APOBEC3A inh 60*, MITF act 7, Wnt act 0, A3A conf 67* and UDG ctr A3A 5.
COCCNC(=O)C[C@@H]1CC[C@H]2[C@@H](COC[C@H](O)CN2S(=O)(=O)c2ccccc2F)O1 was read as esBAF inh -9.
`O=C1C[C@@H](c2ccc(O)cc2)Oc2cc(O)cc(O)c21` gave PHOSPHO1 block 4, APOBEC3G inh 9, esBAF inh 16, APOBEC3A inh -3, MITF act 22 and Wnt act 6.
Screening COc1ccc2cc(C)c3nnc(SCC(=O)Nc4cc(OC)c(OC)cc4C(=O)O)n3c2c1 returned PHOSPHO1 block 32, APOBEC3G inh -1, esBAF inh 2, APOBEC3A inh 99*, MITF act -13, Wnt act 0, A3A conf 0 and UDG ctr A3A 0.
Screening COCC(=O)Nc1ccc2c(c1)OC[C@@H](C)N(C(=O)c1cccnc1)C[C@H](C)[C@H](OC)CN(C)C2=O returned esBAF inh 0.
`Cc1ccc2[nH]cc(/C=C/c3cc[n+](C)cc3)c2c1` gave PHOSPHO1 block -29, APOBEC3G inh -14, esBAF inh -1, APOBEC3A inh 49*, MITF act -34, Wnt act -7, A3A conf 67* and UDG ctr A3A -8.
N#Cc1ccc(NC(=S)Nc2ccccc2)cc1 was read as PHOSPHO1 block 13, APOBEC3G inh 0, APOBEC3A inh 44*, MITF act 9, A3A conf -7 and UDG ctr A3A -4.
C[C@@H]1CN([C@@H](C)CO)C(=O)c2cc(NC(=O)CCC(F)(F)F)ccc2O[C@@H](C)CCCCO[C@H]1CN(C)Cc1ccc(C(F)(F)F)cc1 was read as esBAF inh -5.
`Cc1ccc(Cl)c(OCC(=O)Nc2cccnc2)c1` gave PHOSPHO1 block 12, APOBEC3G inh 4, esBAF inh 34, APOBEC3A inh 44*, MITF act 101*, Wnt act 27 and A3A conf -3.
For O=c1cc(CCl)[nH]c2nc3ccccc3n12 the results were PHOSPHO1 block 15, APOBEC3G inh -2, APOBEC3A inh -2, MITF act 6 and Wnt act -4.
Screening Cc1cccc(S(=O)(=O)NNC(=O)Cc2cccn2C)c1 returned PHOSPHO1 block -45, APOBEC3G inh -8, APOBEC3A inh 58*, MITF act -15, Wnt act -1, A3A conf -2 and UDG ctr A3A 2.
Screening COc1cccc(NC(=O)N[C@H]2C=C[C@H](CC(=O)N3CCN(C)CC3)O[C@@H]2CO)c1 returned esBAF inh -1.
`Cc1nn(C)cc1NC(=O)C[C@@H]1CC[C@@H]2[C@H](COc3ccc(NC(=O)Nc4cccc(Cl)c4)cc3C(=O)N2C)O1` gave esBAF inh 0.
`CCN1C(=NCc2cc(OC)c(OC)c(OC)c2)N[C@@H](c2ccccc2)C(C(=O)OC)=C1C` gave APOBEC3G inh 11, esBAF inh -3, APOBEC3A inh 45*, MITF act -9, A3A conf 68* and UDG ctr A3A 0.
For CC(CCc1ccccc1)NC(=O)COC(=O)CC1CC2CCC1C2 (stereo not drawn) the results were PHOSPHO1 block -19, APOBEC3G inh -3, APOBEC3A inh 121*, MITF act -8, A3A conf -6 and UDG ctr A3A -3.
